Results taken from the supplement of paper PMC12297408.
Values without a mark were called inactive.

System: Plasmodium falciparum NF54/iGP1_RE9H ulg8 stage V gametocytes
Experiment: gametocyte viability (luciferase signal relative to DMSO control) (% of DMSO control); higher = less gametocytocidal activity, active = 50 or less
Settings: exposure time: 72 h
In short: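 NF54/iGP1_RE9Hulg8 stage V gametocytes (day 12; ~2.5% gametocytemia, 3% hematocrit) were incubated with compounds at 10 µM or 1 µM final, in one well each, for 72 h at 37 °C in medium with 0.5% Albumax II. Luminescence after D-luciferin addition was read on an IVIS Lumina II. Viability refers to the mean of plate DMSO vehicle wells.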

NC(=O)c1ccc(N(C(N)=O)c2c(F)cccc2F)nc1-c1ccc(F)cc1F
gametocyte viability (concentration: 1 µM): 99.2
gametocyte viability (concentration: 10 µM): 103

CCN(CCO)CCCOc1ccc2c(Nc3cc(CC(=O)Nc4cccc(F)c4)[nH]n3)ncnc2c1 [Barasertib (AZD1152-HQPA)]
gametocyte viability (concentration: 1 µM): 104
gametocyte viability (concentration: 10 µM): 93.1

FC(F)(F)c1ccc(/C=C/c2nc(COc3ccc(CCCCn4ccnn4)cc3)co2)cc1 [Mubritinib (TAK 165)]
gametocyte viability (concentration: 1 µM): 95.1
gametocyte viability (concentration: 10 µM): 104

CC(C)(C)c1cc(NC(=O)Nc2ccc(-c3cn4c(n3)sc3cc(OCCN5CCOCC5)ccc34)cc2)no1 [Quizartinib (AC220)]
gametocyte viability (concentration: 1 µM): 97.7
gametocyte viability (concentration: 10 µM): 85.9

CNC(=O)c1ccc(C)c(-n2c(C)cc(OCc3ccc(F)cc3F)c(Br)c2=O)c1
gametocyte viability (concentration: 1 µM): 100
gametocyte viability (concentration: 10 µM): 108

O=C1NC(=O)/C(=C/c2ccc3nccc(-c4ccncc4)c3c2)S1
gametocyte viability (concentration: 1 µM): 101
gametocyte viability (concentration: 10 µM): 103

COc1ccc(-c2cc3c(C)nc(N)nc3n([C@H]3CC[C@H](OCCO)CC3)c2=O)cn1
gametocyte viability (concentration: 1 µM): 95.3
gametocyte viability (concentration: 10 µM): 84.2

CCCCCCCCCCCCC/C=C/[C@@H](O)[C@@H](N)CO [D-erythro-Sphingosine]
gametocyte viability (concentration: 1 µM): 113
gametocyte viability (concentration: 10 µM): 119

O=c1cc(-c2cccc3c2Sc2ccccc2S3)oc(N2CCOCC2)c1
gametocyte viability (concentration: 1 µM): 110
gametocyte viability (concentration: 10 µM): 107

COc1cccc2cc(-c3nc([C@H]4CC[C@H](C(=O)O)CC4)n4ncnc(N)c34)[nH]c12
gametocyte viability (concentration: 1 µM): 108
gametocyte viability (concentration: 10 µM): 109
